BCR signal inh: inhibitors of chronic active B-cell receptor signaling; ABC-DLBCL IkBa-CBG/CBR reporter, luminescence ratio, 4 h; Potency, µM (top dose mostly 46.1 µM), for the others: at the top dose activity change, negative = inhibition, most hits filed as inhibitors; 340,000 tested, 0.05% active; active = well fitted inhibition curve with a large enough effect in the signal ratio, with a control signal flat, not every such curve was filed as active; inconclusive = small, poorly fitted or top-dose-only effect, or effect the other way, or a change in a side signal; the % refers to the signal ratio;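 note: potency is the fitted concentration of half-maximal effect; plate controls were basal doxycycline-induced cells for no effect and cells given 10 µM MG132 for full effect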
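Concentration-response series (up to 46 uM) were applied to TMD8 dual-reporter cells for 4 h at 37C with doxycycline. Green/red ratio, after filter-overlap correction, defined %Activity; red signal alone was normalised to basal cells and zero luminescence.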
Tb PFK inh-1: inhibitors of T. brucei phosphofructokinase. O15648. T. brucei PFK, ADP-Glo luminescence. Potency, µM (highest dose often 57.5 µM), without a hit: at the top dose activity, negative = inhibition, most hits filed as inhibitors. 330,000 tested, 0.17% active. AID 485367;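 note: potency is the fitted concentration of half-maximal effect; 0% = uninhibited 1x PFK enzyme wells and -100% = no-enzyme wells; nearly all actives have a fitted effect of over 60% in size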
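PFK 1.25 nM, F6P 0.5 mM, ATP 0.1 mM, 0.1 M TEA pH 8.0, 5 mM MgCl2, 0.01% Tween20, 0.1% BSA; 45 min RT. ADP-Glo readout. qHTS titration up to 57 uM; curves fitted, compounds curve-classed.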
Pin1 inh: human Pin1 inhibition; Pin1 FP peptide displacement, HiFluor488, 10 min; Potency, µM (titrated, usually from 115 µM), inactives show at the top dose activity, negative = inhibition, actives largely listed as inhibitors; 390,000 tested, 0.009% active; AID 504891; active = well fitted inhibition curve with a large enough effect in the polarisation, with a control signal flat, not every such curve was filed as active; inconclusive = small, poorly fitted or top-dose-only effect, or effect the other way, or a change in a side signal; inactive = no such curve, though single readings can be large or run the other way; the % refers to the polarisation; note: potency is the fitted concentration of half-maximal effect; % is set by controls: 0 for no effect and ±100 for the full control effect
PGK inhibitor: blocks T. brucei phosphoglycerate kinase; P07378; 380,000 tested, 0.043% active; Potency, µM (highest dose often 57.5 µM), without a hit: at the top dose activity change, negative = inhibition, hits mostly inhibitors; AID 602233; PGK/GAPDH coupled, Kinase-Glo luminescence, 60 min; note: potency is the fitted concentration of half-maximal effect; % is set by controls: 0 for no effect and ±100 for the full control effect; nearly all actives have a fitted effect of over 60% in size
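Recombinant glycosomal PGK reaction used 1,3-bisphosphoglycerate generated in-well by GAPDH (100nM final) in 100mM TEA pH 7.6, 5mM MgCl2, 0.01% Tween-20. After 60 minutes at room temperature, ATP was read by Kinase-Glo Plus luminescence end-point.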
PI4K2A block: blocks human PI4K2A kinase activity; Q9BTU6; purified PI4K2A, ADP-Glo luminescence, 1 h; hits give low values; activity change, negative = inhibition, % at 76.9 µM; 420,000 tested, 0.13% active; AID 1346378; in the data active = activity change below about -50%; inconclusive = mostly about -30% to -49%;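 note: -100% = wells without enzyme as full effect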
Target sequence (Q9BTU6 whole entry, looked up): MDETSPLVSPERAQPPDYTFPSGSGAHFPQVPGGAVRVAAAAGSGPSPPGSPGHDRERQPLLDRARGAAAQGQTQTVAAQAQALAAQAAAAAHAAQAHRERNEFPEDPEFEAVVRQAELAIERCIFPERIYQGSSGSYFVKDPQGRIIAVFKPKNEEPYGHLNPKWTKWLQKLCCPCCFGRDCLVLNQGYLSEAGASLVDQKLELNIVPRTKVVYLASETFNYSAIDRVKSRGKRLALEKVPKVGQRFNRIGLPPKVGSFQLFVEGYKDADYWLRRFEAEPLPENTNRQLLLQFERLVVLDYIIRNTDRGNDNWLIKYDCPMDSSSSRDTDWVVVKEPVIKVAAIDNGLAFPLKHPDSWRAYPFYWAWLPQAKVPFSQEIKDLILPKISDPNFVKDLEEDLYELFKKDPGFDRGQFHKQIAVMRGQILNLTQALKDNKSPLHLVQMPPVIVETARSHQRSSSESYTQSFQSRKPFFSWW
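Compounds are screened against recombinant PI4K2A using PI as substrate and ATP, the latter dispensed at 300 microM. Reactions run one hour at ambient temperature before ADP-Glo detection; full inhibition defined by wells lacking enzyme.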
TbPFK ATP: inhibits T. brucei PFK measured by ATP depletion. shares compounds with Tb PFK inh-1. Tb PFK enzyme, ATP depletion, Kinase-Glo Plus luminescence. Potency, µM (top dose mostly 57.5 µM), inactives show top-dose inhibition. 1,100 tested, 47% active; calls by dose curve; note: potency is the fitted concentration of half-maximal effect; nearly all actives have a fitted effect of over 60% in size
Tb PFK inh-2: validation of T. brucei phosphofructokinase inhibitors; shares compounds with Tb PFK inh-1; purified T. brucei PFK, ADP-Glo luminescence, 45 min; Potency, µM (top dose mostly 57.5 µM), inactives show at the top dose activity change, negative = inhibition, usual class: inhibitors; 1,100 tested, 41% active;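 note: potency is the fitted concentration of half-maximal effect; plate controls were full PFK enzyme control for no effect and no enzyme control for full effect; nearly all actives have a fitted effect of over 60% in size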
Numbers without * were called inactive; i = inactive; ? = inconclusive; . = no result given; [ ] = another dose, or the depositor's remark. The list is not random: actives were taken first. Their share in the collection is about 0.34%. Unless noted, calls come from the whole dose curve; as a rule, active = well fitted curve in the direction sought with a large enough effect; inconclusive = small, poorly fitted or top-dose-only effect, or another doubt; inactive = no such curve, though single readings can be large; an effect the other way counts as inactive or inconclusive.

SMILES	BCR signal inh	Tb PFK inh-1	Pin1 inh	PGK inhibitor	PI4K2A block	TbPFK ATP	Tb PFK inh-2
O=C(COC(=O)Cc1c(Cl)cccc1Cl)NCc1ccco1	?	?	0%	-19%	0	.	.
CCc1cc(CNC(=O)c2ccc(OC3CCN(CCc4ccccc4)CC3)cc2)on1	-8%	15µM*	-3%	-5%	-3	17µM*	21µM*
Cc1sccc1Br	.	.	.	.	2	.	.
Cn1c(=O)cc(OCCCC(=O)N2CCCCC2)c2ccccc21	-14%	-2%	-8%	-7%	-1	.	.
CC(NCc1ccc(Cl)c(Cl)c1)C(O)c1ccccc1 (centres undefined)	?	?	-6%	0%[11.5 µM]	-2	12µM*	24µM*
O=C(O)CCC(=O)Nc1ccc(F)cc1	-20%	-7%	3%	i	-4	.	.
Cc1nn(Cc2ccc(F)cc2)c(C)c1NC(=O)c1cc2ncc(Br)cn2n1	-18%	24µM*	-2%	-16%	-5	11µM*	24µM*
O=C(CCCn1c(SCC(=O)c2ccc(O)c(O)c2)nc2ccccc2c1=O)NCC1CCCO1 (centres undefined)	?	?	?	-20%	-4	?	?
COc1ccc(/C=C/C(=O)c2ccc(O)cc2)cc1	?	-2%	-1%	-3%	-3	.	.
C[C@](N)(Cc1ccc(O)c(O)c1)C(=O)O	0%	?	?	-6%	?	?	?
O=C(Nc1ccc(S(=O)(=O)Nc2ccccc2)cc1)C1COc2ccccc2O1 (centres undefined)	23%	11µM*	0%	-3%[11.5 µM]	2	12µM*	30µM*
Oc1cccc(/C=N/NC(=S)Nc2cccnc2)c1O	?	-7%	?	-16%	3	.	.
O=C(O)CCCNc1cc(N2CCN(C(=O)c3ccco3)CC2)c2noc3c2c1C(=O)c1ccccc1-3	?	?	?	-20%	?	.	.
O=S1(=O)CCN(Cc2ccc(Cl)c(C(F)(F)F)c2)CC1	-2%	?	1%	-3%	-7	24µM*	?
COc1ccc(N2C(=O)/C(=C/c3cccs3)NC2=S)cc1	-12%	15µM*	2%	4%	5	6µM*	6µM*
Cc1noc(NS(=O)(=O)c2ccc(NC(=O)Cc3ccc([N+](=O)[O-])cc3)cc2)c1C	0%	6µM*	-3%	-4%	-7	3.4µM*	12µM*
O=C(Nc1cccs1)Nc1ccc(F)cc1F	0%	-12%	0%	-1%	1	.	.
Cc1ccc(-c2csc(Nc3ccc(S(N)(=O)=O)cc3)n2)o1	10%	11µM*	13%	-18%	-3	?	?
Cc1ccc(-c2nc3c(c(SCC(=O)Nc4cccc(C(=O)O)c4)n2)Cc2cccc(C)c2O3)cc1	8%	1.7µM*	?	.	.	1.1µM*	?
O=C(Nc1ccc2c(c1)OCCO2)c1ccc(Cl)c([N+](=O)[O-])c1	?	27µM*	-1%	i	4	12µM*	27µM*
O=C(CSc1ccc(Cl)cc1)NCc1ccco1	-8%	?	-5%	-10%	-5	14%	-17%
O=S(=O)(Nc1cc(S(=O)(=O)N2CCOCC2)ccc1O)c1ccc2c(c1)OCCCO2	5%	?	-4%	-4%	-4	12µM*	15µM*
O=c1c2cc(F)ccc2sn1-c1ccc(F)cc1	?	7.6µM*	-11%	2%	-12	?	?
Cc1ccc(NS(=O)(=O)c2cc3c(cc2N(C)C)CCC(=O)N3)cc1C	.	.	6%	.	.	.	.
Cc1cc(C(=O)NNC(=O)Cc2ccc(Cl)c(Cl)c2)c(C)o1	-16%	27µM*	-4%	-1%	2	12µM*	30µM*
SMILES	BCR signal inh	Tb PFK inh-1	Pin1 inh	PGK inhibitor	PI4K2A block	TbPFK ATP	Tb PFK inh-2
Cc1cc(NS(=O)(=O)c2ccc(NC(=O)Cc3ccc([N+](=O)[O-])cc3)cc2)nc(C)n1	?	8.5µM*	-7%	-11%	-3	3.8µM*	6µM*
COC(=O)c1ccc(Cn2ncc3c4sc(C)cc4n(C)c3c2=O)cc1	.	.	0%	.	.	.	.
O=C(O)CCc1cc(F)c(S(=O)(=O)N2CCN(S(=O)(=O)c3ccc4c(c3)OCCO4)CC2)cc1F	.	.	-10%	.	.	.	.
C[C@H]1C[C@H](O)c2ccsc2S1(=O)=O	.	.	.	.	-1	.	.
CC(=O)c1c(C)oc2ccc(NS(=O)(=O)c3ccc(O)c(C(=O)O)c3)cc12	4%	3%	-20%	-13%	-21	.	.
O=C(CNC(=O)c1ccccc1)N[C@@H](C(=O)Nc1cc(C(F)(F)F)ccc1Cl)c1ccccc1	.	.	-13%	.	.	.	.
CCNc1nc(NCC)n2c(SCC(=O)Nc3ccc(C)c(C)c3)nnc2n1	-5%	13µM*	3%	-9%	0	?	?
N#Cc1nc(Nc2cc(F)cc(F)c2)c2ncn(C3CCCC3)c2n1	.	.	21%	.	.	.	.
